Reference: PubChem BioAssay (NCATS)
“And” between values parts separate entries of the source, which are not always exact repeats. Equal values may be shown once. Inconclusive results are not listed. The source made the active and inactive calls. Unless noted, calls come from the whole dose curve; as a rule, active = well fitted curve in the direction sought with a large enough effect; inconclusive = small, poorly fitted or top-dose-only effect, or another doubt; inactive = no such curve, though single readings can be large; an effect the other way counts as inactive or inconclusive.

Experiments:
[1] = Primary qHTS for small molecule stabilizers of the endoplasmic reticulum resident proteome: Secreted ER Calcium Modulated Protein (SERCaMP) assay (AID 1508630); note: % is set by controls: 0 for no effect and ±100 for the full control effect
In short: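 GLuc-SERCaMP-expressing SH-SY5Y cells, pretreated 16 h with compound, are challenged with thapsigargin to empty ER calcium stores; after 4 h, coelenterazine is added directly to the medium and luminescence is imaged.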

[2] = biological target: Cytochrome P450 2C9 (Homo sapiens) (UniProt P11712); test: Cytochrome P450 family 2 subfamily C member 9 (CYP2C9) small molecule antagonists: luciferase biochemical (cell-free) qHTS assay (AID 1645842; active = well fitted curve in the direction sought with a large enough effect in the repeat runs; an effect the other way counts as inactive or inconclusive; note: nearly all actives have a fitted effect of over 55% in size; note: potency is the fitted concentration of half-maximal effect; for activity change, negative = inhibition: % is set by controls: 0 for no effect and ±100 for the full control effect)
Sequence of Cytochrome P450 2C9 (Homo sapiens) (P11712 whole entry, looked up): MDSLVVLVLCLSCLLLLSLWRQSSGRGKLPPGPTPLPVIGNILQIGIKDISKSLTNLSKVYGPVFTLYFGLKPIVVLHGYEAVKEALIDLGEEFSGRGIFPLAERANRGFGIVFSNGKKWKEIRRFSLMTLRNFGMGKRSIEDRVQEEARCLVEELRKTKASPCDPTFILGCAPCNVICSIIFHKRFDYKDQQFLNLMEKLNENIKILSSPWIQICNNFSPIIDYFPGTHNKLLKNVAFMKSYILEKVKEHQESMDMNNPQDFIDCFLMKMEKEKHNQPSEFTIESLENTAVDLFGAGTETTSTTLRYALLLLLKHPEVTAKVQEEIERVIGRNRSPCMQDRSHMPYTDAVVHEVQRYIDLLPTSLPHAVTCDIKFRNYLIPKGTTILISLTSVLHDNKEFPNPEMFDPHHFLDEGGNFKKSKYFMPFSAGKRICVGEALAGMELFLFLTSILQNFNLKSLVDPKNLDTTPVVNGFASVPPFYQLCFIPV
In short: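 Luminescence, after 20 min with luciferin detection reagent, reflected CYP2C9 turnover during a 1 h NADPH-driven reaction at 37C. Enzyme-substrate mix contained 0.4% bovine serum albumin and was preincubated with compound 10 min at room temperature.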

[3] = Primary qHTS for inhibitors of nuclear receptor binding SET domain protein 2 (NSD2) in an isogenic RCH-ACV NSD2 p.E1099K mutant (9B) (AID 1645876); note: nearly all actives have a fitted effect of over 70% in size; note: potency is the fitted concentration of half-maximal effect
[4] = Primary qHTS for inhibitors of nuclear receptor binding SET domain protein 2 (NSD2) in an RCH-ACV wild type WT cells (2C) (AID 1645877); note: nearly all actives have a fitted effect of over 70% in size; note: potency is the fitted concentration of half-maximal effect
[5] = biological target: Cytochrome P450 2D6 (Homo sapiens) (UniProt P10635); test: Cytochrome P450 family 2 subfamily D member 6 (CYP2D6) small molecule antagonists: luciferase biochemical (cell-free) qHTS assay (AID 1645840; active = well fitted curve in the direction sought with a large enough effect in the repeat runs; an effect the other way counts as inactive or inconclusive; note: nearly all actives have a fitted effect of over 55% in size; note: potency is the fitted concentration of half-maximal effect; for activity change, negative = inhibition: % is set by controls: 0 for no effect and ±100 for the full control effect)
Sequence of Cytochrome P450 2D6 (Homo sapiens) (P10635 whole entry, looked up): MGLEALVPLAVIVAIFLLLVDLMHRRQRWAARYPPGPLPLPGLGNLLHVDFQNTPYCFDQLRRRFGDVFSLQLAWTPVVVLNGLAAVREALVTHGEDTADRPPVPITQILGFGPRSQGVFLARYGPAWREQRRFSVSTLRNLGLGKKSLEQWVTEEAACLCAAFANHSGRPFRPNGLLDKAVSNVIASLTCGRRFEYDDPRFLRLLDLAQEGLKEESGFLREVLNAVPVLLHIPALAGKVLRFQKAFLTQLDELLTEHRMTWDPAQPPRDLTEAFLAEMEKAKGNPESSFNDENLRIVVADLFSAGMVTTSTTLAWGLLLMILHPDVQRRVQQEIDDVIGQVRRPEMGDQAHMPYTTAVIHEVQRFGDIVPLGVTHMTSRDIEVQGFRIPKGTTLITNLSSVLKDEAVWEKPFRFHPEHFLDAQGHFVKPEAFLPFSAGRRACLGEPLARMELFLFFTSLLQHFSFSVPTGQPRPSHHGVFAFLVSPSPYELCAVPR
In short: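 P450-Glo luminescent screen: recombinant CYP2D6 enzyme–proluciferin substrate mix preincubated with compound 10 min at room temperature, then NADPH regeneration added for 1 h at room temperature. Detection reagent added for 20 min; luciferin light read as relative luminescence units.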

[6] = biological target: Catechol O-methyltransferase (Homo sapiens) (UniProt P21964); test: Confirmatory Screen for Target Class Profiling of Small Molecule Inhibitors of Methyltransferases (AID 1745852; calls by dose curve; note: potency is the fitted concentration of half-maximal effect; for activity change, negative = inhibition: % is set by controls: 0 for no effect and ±100 for the full control effect); conditions: MTase-Glo luminescence, SAH detection, recombinant enzyme; measured here: COMT max response; stronger effect = lower value
Sequence of Catechol O-methyltransferase (Homo sapiens) (P21964 whole entry, looked up): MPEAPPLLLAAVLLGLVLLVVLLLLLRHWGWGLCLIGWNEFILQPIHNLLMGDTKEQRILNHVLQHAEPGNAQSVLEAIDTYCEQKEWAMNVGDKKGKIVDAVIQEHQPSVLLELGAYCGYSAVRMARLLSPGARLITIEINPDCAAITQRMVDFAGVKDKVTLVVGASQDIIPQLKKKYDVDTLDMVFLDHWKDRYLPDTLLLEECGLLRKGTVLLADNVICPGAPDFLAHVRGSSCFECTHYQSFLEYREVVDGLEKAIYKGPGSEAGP

[7] = biological target: Guanidinoacetate N-methyltransferase (Homo sapiens) (UniProt Q14353); test: as above; conditions: MTase-Glo luminescence, SAH detection, recombinant enzyme; activity change, negative = inhibition: at 57.3 µM (top of the series) unless noted
[8] = biological target: Rap guanine nucleotide exchange factor 3 (Homo sapiens) (UniProt O95398); test: Confirmatory qHTS for antagonist of cAMP-regulated guanine nucleotide exchange factor 3 (EPAC1) (AID 1645880); conditions: EPAC1 Rap1B-BODIPY-GDP exchange, fluorescence; note: potency is the fitted concentration of half-maximal effect; nearly all actives have a fitted effect of over 55% in size
Sequence of Rap guanine nucleotide exchange factor 3 (Homo sapiens) (O95398 whole entry, looked up): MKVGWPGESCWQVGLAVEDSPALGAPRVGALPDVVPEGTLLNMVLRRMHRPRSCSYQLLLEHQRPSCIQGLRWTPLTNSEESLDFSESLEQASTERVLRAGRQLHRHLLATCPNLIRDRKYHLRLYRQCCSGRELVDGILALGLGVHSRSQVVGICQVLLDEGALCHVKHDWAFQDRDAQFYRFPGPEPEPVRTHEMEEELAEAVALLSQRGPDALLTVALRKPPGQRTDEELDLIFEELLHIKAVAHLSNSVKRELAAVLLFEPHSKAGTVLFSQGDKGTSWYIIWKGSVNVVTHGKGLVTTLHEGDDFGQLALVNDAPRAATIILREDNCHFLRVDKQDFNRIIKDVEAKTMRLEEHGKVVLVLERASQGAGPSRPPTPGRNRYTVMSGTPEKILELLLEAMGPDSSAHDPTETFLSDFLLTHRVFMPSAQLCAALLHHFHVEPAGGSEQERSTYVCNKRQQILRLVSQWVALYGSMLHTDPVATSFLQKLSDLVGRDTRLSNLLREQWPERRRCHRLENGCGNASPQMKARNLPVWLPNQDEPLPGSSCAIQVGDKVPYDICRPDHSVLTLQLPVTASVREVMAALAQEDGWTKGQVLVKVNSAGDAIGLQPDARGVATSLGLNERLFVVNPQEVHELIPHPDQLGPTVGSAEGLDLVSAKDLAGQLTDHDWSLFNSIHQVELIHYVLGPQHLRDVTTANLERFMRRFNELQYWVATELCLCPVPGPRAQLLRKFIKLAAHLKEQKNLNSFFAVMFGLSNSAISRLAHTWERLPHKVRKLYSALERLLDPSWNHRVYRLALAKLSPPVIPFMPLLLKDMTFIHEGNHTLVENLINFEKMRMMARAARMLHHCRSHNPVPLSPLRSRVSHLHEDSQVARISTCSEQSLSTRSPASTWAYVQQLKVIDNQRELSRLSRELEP
In short: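 Nucleotide exchange uses 100 nM EPAC1, 250 nM RAP1B-BODIPY-GDP and 50 uM GDP, with compounds in a concentration-titration series. After 5 min at room temperature, fluorescence (480 nm ex/540 nm em) is read every 5 min for 30 min. Data are normalized to control ATA and DMSO.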

[9] = biological target: Rap guanine nucleotide exchange factor 3 (Homo sapiens) (UniProt O95398); test: Confirmatory qHTS for agonist of cAMP-regulated guanine nucleotide exchange factor 3 (EPAC1) (AID 1645881);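 note: EPAC1 catalysed release of BODIPY-GDP from Rap1B seen as fluorescence loss; 100% = effect of cAMP agonist control; nearly all actives have a fitted effect of over 75% in size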
[10] = biological target: Rap guanine nucleotide exchange factor 4 (Homo sapiens) (UniProt Q8WZA2); test: Confirmatory qHTS for agonist of cAMP-regulated guanine nucleotide exchange factor 4 (EPAC2) (AID 1645884);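 note: nucleotide exchange releases bodipy-GDP from Rap1 and this lowers its fluorescence; % is set by controls: 0 for no effect and ±100 for the full control effect; nearly all actives have a fitted effect of over 65% in size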
Sequence of Rap guanine nucleotide exchange factor 4 (Homo sapiens) (Q8WZA2 whole entry, looked up): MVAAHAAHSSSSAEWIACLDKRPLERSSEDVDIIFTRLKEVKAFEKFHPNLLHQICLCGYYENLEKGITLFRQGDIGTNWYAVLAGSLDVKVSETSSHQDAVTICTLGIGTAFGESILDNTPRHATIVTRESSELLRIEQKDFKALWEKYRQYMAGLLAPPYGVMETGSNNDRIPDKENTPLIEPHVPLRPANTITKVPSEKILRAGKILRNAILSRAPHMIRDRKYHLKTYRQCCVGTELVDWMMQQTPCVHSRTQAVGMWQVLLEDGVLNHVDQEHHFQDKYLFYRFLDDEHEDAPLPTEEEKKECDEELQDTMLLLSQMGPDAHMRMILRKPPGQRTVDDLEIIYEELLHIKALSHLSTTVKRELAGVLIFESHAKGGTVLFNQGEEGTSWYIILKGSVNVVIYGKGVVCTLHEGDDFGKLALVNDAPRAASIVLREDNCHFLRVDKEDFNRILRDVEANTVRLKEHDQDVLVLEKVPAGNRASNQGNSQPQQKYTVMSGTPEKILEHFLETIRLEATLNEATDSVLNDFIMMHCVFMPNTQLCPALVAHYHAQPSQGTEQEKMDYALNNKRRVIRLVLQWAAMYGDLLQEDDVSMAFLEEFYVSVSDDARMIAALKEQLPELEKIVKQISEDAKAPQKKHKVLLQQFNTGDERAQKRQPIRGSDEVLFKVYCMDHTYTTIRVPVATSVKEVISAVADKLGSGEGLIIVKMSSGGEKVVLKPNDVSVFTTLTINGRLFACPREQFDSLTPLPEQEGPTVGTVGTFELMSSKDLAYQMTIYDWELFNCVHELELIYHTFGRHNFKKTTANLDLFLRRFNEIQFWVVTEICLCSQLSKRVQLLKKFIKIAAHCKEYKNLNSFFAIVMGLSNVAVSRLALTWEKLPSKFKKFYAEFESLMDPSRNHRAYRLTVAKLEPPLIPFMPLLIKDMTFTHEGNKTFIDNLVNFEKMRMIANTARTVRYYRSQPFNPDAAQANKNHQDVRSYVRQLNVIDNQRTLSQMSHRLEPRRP

[11] = biological target: Rap guanine nucleotide exchange factor 4 (Homo sapiens) (UniProt Q8WZA2); test: Confirmatory qHTS for antagonist of cAMP-regulated guanine nucleotide exchange factor 4 (EPAC2) (AID 1645885); conditions: EPAC2 Rap1B-BODIPY-GDP exchange fluorescence, biochemical; note: potency is the fitted concentration of half-maximal effect; nearly all actives have a fitted effect of over 25% in size
[12] = biological target: Rap guanine nucleotide exchange factor 3 (Homo sapiens) (UniProt O95398); test: Counterscreen qHTS for antagonist of cAMP-regulated guanine nucleotide exchange factor 3 (EPAC1) (AID 1645888);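 note: fluorescence loss as bound BODIPY-GDP is released from Rap1B; % of control where 0% means no effect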
In short: (§1)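 Rap1B-BODIPY-GDP 250 nM + GDP 50 uM; cpds 7-pt, final 9.74 nM–152 uM (activator mode) or from 7.32 nM upwards (inhibitor mode); RT; FI 480/540 nm at 5 and 30 min, then ± cAMP, reread.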

[13] = biological target: Rap guanine nucleotide exchange factor 3 (Homo sapiens) (UniProt O95398); test: Counterscreen qHTS for agonist of cAMP-regulated guanine nucleotide exchange factor 3 (EPAC1) (AID 1645889); note: % of control where 0% means no effect; nearly all actives have a fitted effect of over 40% in size
In short: as §1

In the case of `Cc1c(Cn2c(C)nc3c(C(=O)O)cc(N4CCOCC4)cc32)cccc1C(F)(F)F`, the Potency [1] is reported as “inactive” and the Potency [2] is reported as “inactive”.
For `Cc1cc(CN2CCN(c3c(Br)cnc4nc(-c5ccc(N6CCN(C)CC6)cc5)[nH]c34)CC2)no1`, the Potency [1] was “inactive”, the Potency [2] was 9.52 µM (active) and the Potency [3] was 205 nM (active) and 468 nM (active). For the same molecule, the Potency [4] was 145 nM (active) and 296 nM (active).
With `COc1cc(C(=O)N2CCC(N3CCN(C)CC3)CC2)ccc1Nc1ncc2c(n1)N(C)c1ccccc1C(=O)N2C` the Potency [1] was “inactive”, the Potency [5] was “inactive” and the Potency [3] was 1.15 µM (active) and 1.48 µM (active). The Potency [4] was 1.45 µM (active) and 1.86 µM (active).
In the case of `NC1(Cc2ccc(Cl)cc2)CCN(c2ncnc3[nH]ccc23)CC1`, the Potency [1] is reported as “inactive”, the Potency [2] is reported as “inactive” and the Potency [3] is reported as 9.34 µM (active). The Potency [4] was 8.33 µM (active), the activity [6] was -4.59% and the activity change, negative = inhibition [7] was 0.429%.
In the case of `Cc1coc2c1C(=O)C(=O)c1c-2ccc2c1CCCC2(C)C`, the Potency [1] is reported as “inactive”, the Potency [5] is reported as 23.9 µM (active) and the Potency [3] is reported as “inactive”. The Potency [8] was 53.6 µM (active), the outcome [9] was “inactive” and the outcome [10] was “inactive”. The Potency [11] was 30.1 µM (active), the outcome [12] was “inactive” and the outcome [13] was “inactive”. The activity [6] was -26.5% and the Potency [7] was 24.1 µM (active).
With `CN1CCC(CNc2ccc3ncc(-c4cccc(OC(F)(F)F)c4)n3n2)CC1` the Potency [1] was “inactive”, the Potency [5] was 2.39 µM (active) and the Potency [3] was 2.58 µM (active) and 4.68 µM (active). For the same molecule, the Potency [4] was 2.05 µM (active) and 3.32 µM (active), the activity [6] was -52.2% and the Potency [7] was 30.4 µM (active).
In the case of `C=CC(=O)Nc1cc2c(Nc3ccc(F)c(Cl)c3)ncnc2cc1OCCCN1CCOCC1`, the Potency [1] is reported as “inactive”, the Potency [2] is reported as “inactive” and the Potency [3] is reported as 1.68 µM (active) and 2.95 µM (active). The Potency [4] was 1.5 µM (active) and 2.95 µM (active).
For `CC(C)c1cc(-c2n[nH]c(=O)n2-c2ccc3c(ccn3C)c2)c(O)cc1O`, the Potency [1] was “inactive”, the Potency [2] was 1.69 µM (active) and the Potency [3] was 25.8 nM (active) and 29.5 nM (active). The Potency [4] was 25.8 nM (active) and 29.5 nM (active), the activity [6] was -27.7% and the Potency [7] was 30.4 µM (active).
In the case of `C=C1C(=CC=C2CCC[C@]3(C)[C@@H]([C@H](C)C=C[C@H](C)C(C)C)CC[C@@H]23)C[C@@H](O)C[C@@H]1O`, the Potency [1] is reported as “inactive”, the Potency [2] is reported as 9.52 µM (active) and the Potency [3] is reported as “inactive”. For the same molecule, the Potency [4] was “inactive”.
With `CNC(=O)c1ccccc1Nc1nc(Nc2ccc(N3CCOCC3)cc2OC)ncc1Cl` the Potency [1] was “inactive”, the Potency [2] was 0.301 µM (active) and the Potency [3] was 2.05 µM (active) and 2.35 µM (active). The Potency [4] was 649 nM (active) and 1.05 µM (active).
